# In PubChem BioAssay (EPA / NIEHS):
# Inconclusive results are not listed. Active and inactive are the calls of the source. How the source made its calls: active means hit-call score of the fitted dose curve at least 0.9, where 1 is the maximum; inconclusive means response in the unintended direction; inactive means score below 0.9.
# Tests used:
# [1] = biological target: human Vascular Endothelial Growth Factor Receptor 1 (VEGFR1), FLT1 (gene 2321) (UniProt P17948); test: NVS_ENZ_hVEGFR1: NovaScreen (NVS) Enzymatic Assay for human Vascular Endothelial Growth Factor Receptor 1 (VEGFR1) (AID 2283226)
# Chain of human Vascular Endothelial Growth Factor Receptor 1 (VEGFR1), FLT1 (gene 2321) (P17948 whole entry, looked up): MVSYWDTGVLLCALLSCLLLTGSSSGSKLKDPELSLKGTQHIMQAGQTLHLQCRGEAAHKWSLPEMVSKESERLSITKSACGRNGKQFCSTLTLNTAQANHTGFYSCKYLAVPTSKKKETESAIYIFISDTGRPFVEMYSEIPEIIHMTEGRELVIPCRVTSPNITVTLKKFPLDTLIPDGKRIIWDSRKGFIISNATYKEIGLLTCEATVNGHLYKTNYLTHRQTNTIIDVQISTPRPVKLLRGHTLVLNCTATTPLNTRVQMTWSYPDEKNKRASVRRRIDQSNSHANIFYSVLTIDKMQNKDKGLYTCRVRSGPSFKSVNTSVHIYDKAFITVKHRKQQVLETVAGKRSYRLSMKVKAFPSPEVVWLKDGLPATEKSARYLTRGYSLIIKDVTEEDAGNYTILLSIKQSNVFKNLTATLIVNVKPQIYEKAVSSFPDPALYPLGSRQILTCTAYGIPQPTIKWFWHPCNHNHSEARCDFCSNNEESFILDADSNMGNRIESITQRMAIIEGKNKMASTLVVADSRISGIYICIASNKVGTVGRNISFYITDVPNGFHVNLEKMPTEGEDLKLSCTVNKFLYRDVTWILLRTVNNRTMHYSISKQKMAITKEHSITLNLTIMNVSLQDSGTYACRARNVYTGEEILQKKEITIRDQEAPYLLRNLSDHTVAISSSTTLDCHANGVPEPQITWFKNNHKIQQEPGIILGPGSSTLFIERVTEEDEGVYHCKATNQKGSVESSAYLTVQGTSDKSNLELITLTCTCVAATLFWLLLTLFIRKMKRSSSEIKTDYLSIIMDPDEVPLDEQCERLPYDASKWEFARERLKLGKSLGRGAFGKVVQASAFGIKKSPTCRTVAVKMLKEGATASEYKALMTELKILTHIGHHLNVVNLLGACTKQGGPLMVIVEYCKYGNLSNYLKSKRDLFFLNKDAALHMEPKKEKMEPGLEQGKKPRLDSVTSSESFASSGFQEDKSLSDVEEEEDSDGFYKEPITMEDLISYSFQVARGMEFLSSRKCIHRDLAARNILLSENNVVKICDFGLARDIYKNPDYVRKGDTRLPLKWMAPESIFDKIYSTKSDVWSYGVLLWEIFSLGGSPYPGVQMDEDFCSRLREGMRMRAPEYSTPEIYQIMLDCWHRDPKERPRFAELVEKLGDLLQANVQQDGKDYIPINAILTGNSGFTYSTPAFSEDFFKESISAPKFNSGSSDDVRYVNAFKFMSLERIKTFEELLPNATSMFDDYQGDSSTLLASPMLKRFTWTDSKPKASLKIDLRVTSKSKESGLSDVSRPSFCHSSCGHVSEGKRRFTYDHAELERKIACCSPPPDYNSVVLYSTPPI
# Outline: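 Cell-free assay of recombinant human VEGFR1 kinase with substrate, measured 1 h after dosing; fluorescence with electrophoretic mobility-shift separation of substrate and product, referenced to DMSO; primary screen at 25 uM in duplicate, actives then run in concentration series.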
# [2] = biological target: rat Acetylcholinesterase (AChE), Ache (gene 83817) (UniProt P37136); test: NVS_ENZ_rAChE: NovaScreen (NVS) Enzymatic Assay for rat Acetylcholinesterase (AChE) (AID 2283233)
# Chain of rat Acetylcholinesterase (AChE), Ache (gene 83817) (P37136 whole entry, looked up): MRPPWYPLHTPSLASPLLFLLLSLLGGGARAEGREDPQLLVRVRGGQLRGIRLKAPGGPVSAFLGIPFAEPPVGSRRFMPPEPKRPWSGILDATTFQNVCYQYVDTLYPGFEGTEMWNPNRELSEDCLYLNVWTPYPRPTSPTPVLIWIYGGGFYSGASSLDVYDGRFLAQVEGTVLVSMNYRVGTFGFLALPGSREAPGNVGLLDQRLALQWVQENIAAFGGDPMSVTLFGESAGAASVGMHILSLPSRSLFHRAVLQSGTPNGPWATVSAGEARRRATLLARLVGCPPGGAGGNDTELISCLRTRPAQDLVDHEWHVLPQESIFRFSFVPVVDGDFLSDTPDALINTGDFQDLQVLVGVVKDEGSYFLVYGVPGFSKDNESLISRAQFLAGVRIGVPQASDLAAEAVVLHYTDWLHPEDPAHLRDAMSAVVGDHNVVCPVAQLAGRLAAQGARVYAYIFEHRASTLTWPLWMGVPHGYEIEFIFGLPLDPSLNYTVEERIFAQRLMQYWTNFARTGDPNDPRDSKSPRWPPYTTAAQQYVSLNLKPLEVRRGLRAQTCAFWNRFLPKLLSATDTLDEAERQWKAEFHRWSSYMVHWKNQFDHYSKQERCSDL
# Outline: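 Rat brain membrane acetylcholinesterase activity measured colorimetrically 0.33 h after compound addition, loss of signal relative to DMSO. Primary screen in duplicate at 25 uM; actives re-run as concentration-response with 50 uM top concentration.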
# [3] = system: rat Monoamine Oxidase, MAO-A, Peripheral (MAOAP), gene 29253; test: NVS_ENZ_rMAOAP: NovaScreen (NVS) Enzymatic Assay for rat Monoamine Oxidase, MAO-A, Peripheral (MAOAP) (AID 2283237)
# Outline: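 Rat liver mitochondrial membranes served as the MAO-A source, with enzyme activity measured by radiometric scintillation counting 1.17 hours after dosing. Loss of signal was fitted against DMSO; primary screen used 25 uM in duplicate, follow-up used concentration series.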
compound,measurement,setting,value
Cc1ccc2c(c1N)C(=O)c1ccccc1C2=O,AC50,[1],25 µM (active)
CC(C)(C)c1ccc(O)cc1,outcome,[1],inactive
Nc1cc2c3c(c1)C(c1ccccc1)=N[C@@H](NC(=O)c1cccnc1)C(=O)N3CC2,outcome,[2],inactive
CCCCN(CCCC)SN(C)C(=O)Oc1cccc2c1OC(C)(C)C2,AC50,[2],1.13 µM (active)
ClC(Cl)c1ccccc1,outcome,[3],inactive
Cc1ccc(O)cc1C,outcome,[3],inactive
